Data: PubChem BioAssay (Tox21)
Results filed as inconclusive are left out. Where a call stands in place of a potency, no number is given. Unmarked numbers belong to inactive results. Activity calls are given as the source filed them. Unless noted, calls come from the whole dose curve; as a rule, active = well fitted curve in the direction sought with a large enough effect in the repeat runs; inconclusive = weak or mixed curves; inactive = no such curve, though single readings can be large; an effect the other way counts as inactive or inconclusive.

Assays:
[1] = biological target: Retinoic acid receptor RXR-alpha (Homo sapiens) (UniProt P19793); assay: qHTS assay to identify small molecule agonists of the RXR signaling pathway (AID 1159527; calls by dose curve; note: nearly all actives have a fitted effect of over 35% in size; note: potency is the fitted concentration of half-maximal effect)
Procedure, shortened: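 qHTS of the Tox21 10K library in GeneBLAzer RXR-alpha HEK 293T cells carrying a beta-lactamase reporter […]; 16 hr treatment, 9-cis retinoic acid as agonist control, FRET read-out.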

[2] = qHTS assay to identify small molecule agonists of the RXR signaling pathway - cell viability counter screen (AID 1159529); note: series mostly up to about 77 µM; nearly all actives have a fitted effect of over 50% in size
Procedure, shortened: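 Cell viability is measured by CellTiter-Glo luminescence, 30 min at room temperature, in wells already read for beta-lactamase. Engineered HEK 293T cells (RXR-alpha-UAS-bla) are dosed 16 hr at 37 C. Tetraoctyl ammonium bromide serves as positive control.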

[3] = qHTS assay to identify small molecule antagonists of the retinoid acid receptor (RAR) signaling pathway - cell viability counter screen (AID 1159551); note: nearly all actives have a fitted effect of over 35% in size
Procedure, shortened: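 ATP-based viability, C3RL4 cells, 6 h at 37 C with 1 uM final retinol co-added after compound; luminescence read 30 min post CellTiter-Glo, RT.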

[4] = qHTS assay to identify small molecule antagonists of the retinoic acid receptor (RAR) signaling pathway (AID 1159552; note: nearly all actives have a fitted effect of over 50% in size)
Procedure, shortened: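 Quantitative HTS in C3RL4 RARE-luciferase reporter cells. Compounds were added with 1 uM (final) retinol; luminescence was read after 6 hr.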

[5] = qHTS assay to identify small molecule agonists of the retinoic acid receptor (RAR) signaling pathway (AID 1159553)
Procedure, shortened: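 Quantitative high-throughput format: the Tox21 10K library was tested on C3RL4 RARE-luciferase cells for 6 hr at 37 C and 5% CO2, with luminescence measured after a 30 min room-temperature reagent step.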

[6] = qHTS assay to identify small molecule antagonists of the estrogen related receptor (ERR) signaling pathway from Tox21 library - cell viability counter screen (AID 1224834); note: nearly all actives have a fitted effect of over 30% in size
Procedure, shortened: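 Compounds in DMSO were pinned onto ERR cells that had been incubated for 6 h, and the plates were held at 37 C for 17.5 h. CellTiter-Fluor reagent was then added and fluorescence was measured after 30 min.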

[7] = biological target: Luciferin 4-monooxygenase (Photinus pyralis) (UniProt P08659); assay: qHTS assay to identify small molecule inhibitors of firefly luciferase (AID 1224835); note: series mostly up to about 120 µM; nearly all actives have a fitted effect of over 25% in size
Procedure, shortened: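 Biochemical qHTS: compounds run as interplate titrations against purified firefly enzyme, with D-luciferin and ATP each at its KM concentration. Light output recorded by CCD imaging.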

[8] = qHTS assay to identify small molecule agonists of the constitutive androstane receptor (CAR) signaling pathway - cell viability counter screen (AID 1224836); note: series mostly up to about 92 µM; nearly all actives have a fitted effect of over 45% in size
Procedure, shortened: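 Counter screen multiplexed with the CAR reporter readout: HepG2 cells co-transfected with hCAR and the CYP2B6-2.2kb construct receive a 15-concentration compound series and 0.75 uM PK11195 (final), then CellTiter-Fluor fluorescence is read after 23 h.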

[9] = qHTS assay to identify small molecule antagonists of the constitutive androstane receptor (CAR) signaling pathway - cell viability counter screen (AID 1224837); note: series mostly up to about 92 µM; nearly all actives have a fitted effect of over 45% in size
Procedure, shortened: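 Cells are seeded, rested 4 hr at 37 C/5% CO2, dosed with compound (15-point series) and 50 nM CITCO, incubated a further 23 hr, and then CellTiter-Fluor reagent is added before fluorescence is read. The line is HepG2 with stable hCAR and CYP2B6-2.2kb.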

[10] = biological target: Nuclear receptor subfamily 1 group I member 3 (Homo sapiens) (UniProt Q14994); assay: qHTS assay to identify small molecule antagonists of the constitutive androstane receptor (CAR) signaling pathway (AID 1224838);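 note: HepG2 cells stably expressing hCAR with CYP2B6 luciferase reporter stimulated by CITCO; nearly all actives have a fitted effect of over 40% in size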
Procedure, shortened: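 Luminescence from a CYP2B6-2.2kb promoter reporter in hCAR-expressing HepG2 cells reflects CAR signaling. Cells received compounds at 15 concentrations and 50 nM CITCO (final), then incubated 24 h at 37 C/5% CO2.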

[11] = biological target: Nuclear receptor subfamily 1 group I member 3 (Homo sapiens) (UniProt Q14994); assay: qHTS assay to identify small molecule agonists of the constitutive androstane receptor (CAR) signaling pathway (AID 1224839); note: nearly all actives have a fitted effect of over 15% in size; note: potency is the fitted concentration of half-maximal effect; for activation: series mostly up to about 92 µM
Procedure, shortened: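 A 15-concentration quantitative screen uses HepG2 cells co-transfected stably with human CAR and CYP2B6-2.2kb reporter. Treatment lasts 24 h with 0.75 uM PK11195 final present; ONE-Glo luminescence is the signal.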

[12] = qHTS assay to identify small molecule antagonists of the estrogen related receptor signaling pathway with the pleiotropic PPARgamma coactivator (PGC) from Tox21 10K library - cell viability counter screen (AID 1224840; active = well fitted cell-killing curve with a large enough effect in the repeat runs, not every such curve was filed as active; note: nearly all actives have a fitted effect of over 40% in size)
Procedure, shortened: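 Cell viability is measured by CellTiter-Fluor fluorescence in PGC/ERR cells that receive compounds after a 6-hour attachment period and are then incubated 17.5 hours at 37 C.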

[13] = biological target: Thyrotropin receptor (Homo sapiens) (UniProt P16473); assay: qHTS assay to identify small molecule agonists of the thyroid stimulating hormone receptor (TSHR) signaling pathway (AID 1224843; calls by dose curve; note: nearly all actives have a fitted effect of over 45% in size)
Procedure, shortened: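 Agonist-mode screen: TSHR HEK293 cells received test chemicals for half an hour at room temperature, then HTRF cAMP detection reagents for one hour prior to fluorescence measurement. Each chemical ran as a 15-concentration series, triplicated.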

[14] = qHTS assay to identify small molecule agonists of the hypoxia (HIF-1) signaling pathway - cell viability counter screen (AID 1224844; calls by dose curve; note: nearly all actives have a fitted effect of over 50% in size)
Procedure, shortened: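 Viability counter screen: HRE-bla ME-180 cells plated 5 hrs before compound addition, treated 17 hrs at 37C and 5% CO2, then CellTiter-Glo added after the FRET reporter read; luminescence after 30 min.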

[15] = qHTS assay to identify small molecule agonists of H2AX (AID 1224845; active = well fitted activation curve with a large enough effect in the signal ratio in the repeat runs, not every such curve was filed as active; the % refers to the signal ratio)
Procedure, shortened: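 Wild-type CHO-K1 cells, plated overnight, exposed 3hr at 37C to 15 concentrations (0.76% DMSO final). Lysed, then HTRF anti-pH2AX (S139) cryptate and anti-H2AX-d2 antibodies, 24 hr room temperature; 665/620 nm emission read.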

[16] = qHTS assay to identify small molecule agonists of the hypoxia (HIF-1) signaling pathway (AID 1224846; active = well fitted activation curve with a large enough effect in the signal ratio in the repeat runs, not every such curve was filed as active; the % refers to the signal ratio)
Procedure, shortened: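 Agonist mode reporter screen. ME-180 cells stably expressing bla under HRE control received test compounds in DMSO for 17 hrs (37C, 5% CO2), and beta-lactamase activity was then detected with the CCF4-AM FRET substrate.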

[17] = qHTS assay to identify small molecule agonists of H2AX - cell viability counter screen (AID 1224847; calls by dose curve; note: top concentration of the series differs between compounds; nearly all actives have a fitted effect of over 30% in size)
Procedure, shortened: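 We seed wild-type CHO-K1 cells overnight, treat them for 3 hr at 37C with compounds in 15-concentration series, and quantify remaining viability by CellTiter-Glo luminescence.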

[18] = qHTS assay to identify small molecule antagonists of the estrogen related receptor signaling pathway with the pleiotropic PPARgamma coactivator (PGC) from Tox21 10K library (AID 1224841; call rule not given here; note: series mostly up to about 92 µM; actives are mostly falling curves and most rising ones were filed inactive; nearly all actives have a fitted effect of over 50% in size)
Procedure, shortened: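 Cells stably carrying the PGC/ERR reporter, seeded at 2,000 per well, received pin-transferred compounds 6 h post-plating. Exposure lasted 18 h at 37 C. Signal: One-Glo luminescence.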

[19] = qHTS assay to identify small molecule agonists of the estrogen related receptor signaling pathway with the pleiotropic PPARgamma coactivator (PGC) from Tox21 10K library (AID 1224842); note: nearly all actives have a fitted effect of over 15% in size
Procedure, shortened: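 PGC/ERR reporter cell line, 2,000 cells per well, incubated 6 h at 37 C before 23 nL compound in DMSO was added. After 18 h at 37 C, One-Glo luminescence read following 30 min at room temperature.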

[20] = qHTS assay to identify small molecule antagonists of the estrogen related receptor (ERR) signaling pathway from Tox21 library (AID 1224848); note: nearly all actives have a fitted effect of over 50% in size
Procedure, shortened: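 Quantitative high-throughput format: ERR reporter cells (2,000/well) pre-incubated 6 h, treated 18 h at 37 C with compounds in DMSO alongside positive and negative controls, then read by ONE-Glo luminescence.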

Retinoic acid receptor RXR-alpha (Homo sapiens), sequence (P19793 whole entry, looked up): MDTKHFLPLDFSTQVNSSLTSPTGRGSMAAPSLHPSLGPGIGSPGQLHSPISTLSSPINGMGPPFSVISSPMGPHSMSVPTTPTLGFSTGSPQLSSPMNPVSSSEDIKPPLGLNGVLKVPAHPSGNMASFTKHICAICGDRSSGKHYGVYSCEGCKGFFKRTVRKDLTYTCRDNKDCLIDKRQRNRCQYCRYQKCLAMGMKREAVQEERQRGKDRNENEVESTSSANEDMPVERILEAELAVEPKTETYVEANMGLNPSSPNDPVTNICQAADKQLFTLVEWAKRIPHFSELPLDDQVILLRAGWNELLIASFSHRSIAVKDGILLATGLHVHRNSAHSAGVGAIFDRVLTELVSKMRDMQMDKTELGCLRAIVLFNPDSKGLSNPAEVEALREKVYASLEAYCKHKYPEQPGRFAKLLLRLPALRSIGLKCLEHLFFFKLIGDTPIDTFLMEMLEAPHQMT
Nuclear receptor subfamily 1 group I member 3 (Homo sapiens), sequence (Q14994 whole entry, looked up): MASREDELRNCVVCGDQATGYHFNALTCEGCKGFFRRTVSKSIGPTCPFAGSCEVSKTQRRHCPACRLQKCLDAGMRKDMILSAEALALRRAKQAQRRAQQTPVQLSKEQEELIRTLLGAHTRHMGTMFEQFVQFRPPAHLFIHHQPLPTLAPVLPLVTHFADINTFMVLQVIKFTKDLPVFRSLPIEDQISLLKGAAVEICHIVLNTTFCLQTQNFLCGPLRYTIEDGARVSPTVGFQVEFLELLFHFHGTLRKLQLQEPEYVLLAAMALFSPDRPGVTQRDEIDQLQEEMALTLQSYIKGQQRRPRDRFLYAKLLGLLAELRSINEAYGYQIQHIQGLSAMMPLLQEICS
Luciferin 4-monooxygenase (Photinus pyralis), sequence (P08659 whole entry, looked up): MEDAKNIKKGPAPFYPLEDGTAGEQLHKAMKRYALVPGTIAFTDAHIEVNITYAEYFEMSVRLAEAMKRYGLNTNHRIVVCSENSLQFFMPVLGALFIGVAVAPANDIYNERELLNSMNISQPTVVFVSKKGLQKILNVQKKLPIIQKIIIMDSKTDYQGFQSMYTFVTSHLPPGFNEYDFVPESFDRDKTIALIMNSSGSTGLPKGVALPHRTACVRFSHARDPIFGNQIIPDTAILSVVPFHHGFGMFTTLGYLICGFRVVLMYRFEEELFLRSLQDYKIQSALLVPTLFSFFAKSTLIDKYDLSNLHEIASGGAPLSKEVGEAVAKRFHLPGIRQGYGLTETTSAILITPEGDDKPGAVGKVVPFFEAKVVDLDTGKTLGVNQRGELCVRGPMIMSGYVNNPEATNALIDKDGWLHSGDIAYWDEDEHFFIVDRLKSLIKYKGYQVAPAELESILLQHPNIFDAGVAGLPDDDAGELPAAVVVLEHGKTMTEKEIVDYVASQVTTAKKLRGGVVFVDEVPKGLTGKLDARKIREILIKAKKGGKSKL
Thyrotropin receptor (Homo sapiens), sequence (P16473 whole entry, looked up): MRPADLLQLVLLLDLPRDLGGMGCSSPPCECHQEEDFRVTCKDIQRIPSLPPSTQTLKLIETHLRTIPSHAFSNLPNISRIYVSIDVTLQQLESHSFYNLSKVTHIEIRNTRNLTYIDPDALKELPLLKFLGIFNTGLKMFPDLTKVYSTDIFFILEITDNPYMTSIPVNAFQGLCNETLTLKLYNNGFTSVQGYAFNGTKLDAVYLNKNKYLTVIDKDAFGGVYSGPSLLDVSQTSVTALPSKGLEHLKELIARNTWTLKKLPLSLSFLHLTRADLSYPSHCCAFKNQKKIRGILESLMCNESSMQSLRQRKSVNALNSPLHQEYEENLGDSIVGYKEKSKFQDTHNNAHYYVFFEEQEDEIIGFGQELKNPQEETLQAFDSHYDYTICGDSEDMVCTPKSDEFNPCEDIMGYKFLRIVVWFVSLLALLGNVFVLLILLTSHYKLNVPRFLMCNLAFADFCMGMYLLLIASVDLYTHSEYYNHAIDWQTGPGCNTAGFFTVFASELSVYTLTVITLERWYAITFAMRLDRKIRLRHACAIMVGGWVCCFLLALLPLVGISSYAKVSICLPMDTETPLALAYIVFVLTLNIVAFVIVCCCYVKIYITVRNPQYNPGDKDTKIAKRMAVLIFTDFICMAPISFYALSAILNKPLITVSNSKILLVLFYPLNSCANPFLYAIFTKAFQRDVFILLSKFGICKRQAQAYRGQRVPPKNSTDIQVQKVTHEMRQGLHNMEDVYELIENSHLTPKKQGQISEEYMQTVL

Compound	Potency [1]	outcome [2]	outcome [3]	outcome [4]	Potency [5]	outcome [6]	Potency [7]	outcome [8]	outcome [9]	Potency [10]	Potency [11]	outcome [12]	outcome [13]	outcome [14]	outcome [15]	outcome [16]	outcome [17]	outcome [18]	outcome [19]	Potency [20]
OCCN1CCOCC1	inactive	inactive	inactive	inactive	inactive	inactive	inactive	inactive	inactive	inactive	inactive	inactive	inactive	inactive	inactive	inactive	inactive			
C/C(CC(C)C)=N\O	inactive	inactive	inactive	inactive	inactive	inactive	inactive	inactive	inactive	inactive	inactive	inactive			inactive	inactive	inactive			
COc1cc(OC)nc(O[C@H](C(=O)O)C(OC)(c2ccccc2)c2ccccc2)n1	inactive	inactive	inactive	inactive	inactive	inactive	inactive	inactive	inactive	inactive	inactive	inactive		inactive	inactive	inactive				
COC(=O)c1ccccc1C(=O)O	21.9 µM (active)	inactive	inactive	inactive	inactive	inactive	inactive	inactive	inactive	inactive	inactive	inactive	inactive		inactive	inactive	inactive			
CCCC(CC)c1ccccc1 (stereo not given)	inactive	inactive	inactive	inactive	inactive	inactive	inactive	inactive	inactive	inactive	inactive	inactive		inactive	inactive	inactive	inactive			
O=C1CCC(=O)N1Cl	inactive	inactive	inactive	inactive	inactive	inactive	inactive	inactive	inactive	inactive	inactive	inactive	inactive		inactive	inactive	inactive			
COC(=O)CCCCC(=O)O	inactive	inactive	inactive	inactive	inactive	inactive	inactive	inactive	inactive	inactive	inactive	inactive		inactive	inactive	inactive	inactive			
COc1c2occc2c(OC)c2c(=O)cc(C)oc12	inactive	inactive	inactive	inactive	inactive	inactive	inactive	inactive	inactive	inactive	13.3 µM (active)	inactive	inactive	inactive	inactive		inactive			
C[C@@H](O)C(=O)O	inactive	inactive	inactive	inactive	inactive	inactive	inactive	inactive	inactive	inactive	inactive	inactive	inactive	inactive	inactive	inactive	inactive			
CC1(C)Cc2cccc(N)c2O1	inactive	inactive	inactive	inactive	inactive	inactive	inactive	inactive	inactive	inactive	inactive	inactive		inactive	inactive	inactive	inactive			
CC(C)=CCC[C@@](C)(O)[C@H]1CC=C(C)CC1	inactive	inactive	inactive	inactive	inactive	inactive	inactive	inactive	inactive	inactive	inactive	inactive		inactive	inactive	inactive	inactive			
O=C(O)CNC(=O)CNC(=O)CNC(=O)CSC(=O)c1ccccc1	inactive	inactive	inactive	inactive	inactive	inactive	inactive	inactive	inactive	inactive	inactive		inactive		inactive	inactive	inactive			
CC(=O)O[Si](C)(OC(C)=O)OC(C)=O	inactive	inactive	inactive	inactive	inactive	inactive	inactive	inactive		inactive	inactive	inactive	inactive	inactive	inactive	inactive	inactive			
O=C(Cl)c1ccccc1[N+](=O)[O-]	inactive	inactive	inactive	inactive	inactive	inactive	inactive	inactive	inactive	inactive	inactive		inactive	inactive	inactive	inactive	inactive			
C[C@]12CCC(=O)C=C1CC[C@H]1[C@@H]3CC[C@](O)(C(=O)CO)[C@@]3(C)C[C@H](O)[C@@]12F	inactive	inactive	inactive	inactive	inactive	inactive	inactive	inactive	inactive	inactive	inactive		inactive	inactive	inactive	inactive	inactive			
CC1(C)[C@H]2CC[C@](C)(C2)[C@H]1O	inactive	inactive	inactive	inactive	inactive	inactive	inactive	inactive	inactive	inactive	inactive		inactive	inactive	inactive	inactive	inactive			
O=C1OCCO1	inactive	inactive	inactive	inactive	inactive	inactive	inactive	inactive	inactive	inactive	inactive				inactive	inactive	inactive			
CC1CC(=O)CC(C)(C)C1 (stereo not given)	inactive	inactive	inactive	inactive	inactive	inactive	inactive	inactive	inactive			inactive	inactive	inactive	inactive	inactive	inactive			
CC(C)Cn1cnc2c1c(=O)n(C)c(=O)n2C	inactive	inactive	inactive	inactive	inactive	inactive	inactive	inactive		inactive	inactive	inactive	inactive	inactive	inactive	inactive	inactive			
Cc1cc(C)c(C(=O)O)c(C)c1	inactive	inactive	inactive	inactive	inactive	inactive	inactive	inactive	inactive	inactive	inactive		inactive		inactive	inactive	inactive			
CC12CCC(C1)C(C)(C)C2O (stereo not given)	inactive	inactive	inactive	inactive	inactive	inactive	inactive	inactive		inactive	inactive	inactive	inactive	inactive	inactive	inactive	inactive			
c1ccc(-c2nn[nH]n2)cc1	inactive	inactive	inactive	inactive	inactive	inactive	inactive	inactive		inactive	inactive	inactive		inactive	inactive	inactive		inactive	inactive	inactive
Cc1c(N)cccc1Cl	inactive	inactive	inactive	inactive	inactive	inactive	inactive	inactive	inactive	inactive	inactive		inactive	inactive	inactive	inactive	inactive			
CSc1cnccn1	inactive	inactive	inactive	inactive	inactive	inactive	inactive	inactive	inactive	inactive	inactive		inactive		inactive	inactive	inactive			
CCC(C(=O)OCCN1CCOC(c2ccccc2)C1C)c1ccccc1 (stereo not given)	inactive	inactive	inactive	inactive	inactive	inactive	inactive	inactive		inactive	inactive	inactive			inactive	inactive			inactive	
COc1ccc2c(c1)c1c3n2CCN(C)C3=NCC1	inactive	inactive	inactive	inactive	inactive	inactive	inactive	inactive		inactive	inactive	inactive	inactive	inactive	inactive	inactive	inactive			
CCNC(=O)NCc1cccc(Cl)c1	inactive	inactive	inactive	inactive	inactive	inactive	inactive	inactive	inactive	inactive	inactive		inactive	inactive	inactive	inactive	inactive			
O=C(O)c1cc2ccccc2nc1C(=O)O	inactive	inactive	inactive	inactive	inactive	inactive	inactive	inactive	inactive	inactive	inactive			inactive	inactive	inactive	inactive			
